# Bioassay records as filed in PubChem BioAssay.
# Mdm2 MdmX PPI: inhibitors of human Mdm2/MdmX interaction. SaOS-2 split-luciferase Mdm2/MdmX complementation, luminescence. inhibition, % at 8 µM. hit rate 3% among 330,000. O15151+Q00987;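 active = inhibition of at least 50% at 8 µM in the primary screen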
# Target sequence (O15151 whole entry, looked up): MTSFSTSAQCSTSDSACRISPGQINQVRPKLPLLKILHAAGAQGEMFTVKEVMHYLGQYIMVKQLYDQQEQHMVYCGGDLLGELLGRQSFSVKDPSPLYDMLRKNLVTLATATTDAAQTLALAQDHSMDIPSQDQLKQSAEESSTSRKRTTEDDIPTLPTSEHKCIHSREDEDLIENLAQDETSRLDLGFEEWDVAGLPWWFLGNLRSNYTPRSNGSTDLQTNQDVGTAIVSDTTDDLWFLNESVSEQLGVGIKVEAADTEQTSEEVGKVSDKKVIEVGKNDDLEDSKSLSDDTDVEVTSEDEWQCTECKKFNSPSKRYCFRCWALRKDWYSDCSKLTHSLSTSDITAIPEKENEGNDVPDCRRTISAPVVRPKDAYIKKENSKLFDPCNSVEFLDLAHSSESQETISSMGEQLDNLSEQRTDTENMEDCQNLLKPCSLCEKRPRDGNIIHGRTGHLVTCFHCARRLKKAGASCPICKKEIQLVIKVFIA
# Target sequence (Q00987 whole entry, looked up): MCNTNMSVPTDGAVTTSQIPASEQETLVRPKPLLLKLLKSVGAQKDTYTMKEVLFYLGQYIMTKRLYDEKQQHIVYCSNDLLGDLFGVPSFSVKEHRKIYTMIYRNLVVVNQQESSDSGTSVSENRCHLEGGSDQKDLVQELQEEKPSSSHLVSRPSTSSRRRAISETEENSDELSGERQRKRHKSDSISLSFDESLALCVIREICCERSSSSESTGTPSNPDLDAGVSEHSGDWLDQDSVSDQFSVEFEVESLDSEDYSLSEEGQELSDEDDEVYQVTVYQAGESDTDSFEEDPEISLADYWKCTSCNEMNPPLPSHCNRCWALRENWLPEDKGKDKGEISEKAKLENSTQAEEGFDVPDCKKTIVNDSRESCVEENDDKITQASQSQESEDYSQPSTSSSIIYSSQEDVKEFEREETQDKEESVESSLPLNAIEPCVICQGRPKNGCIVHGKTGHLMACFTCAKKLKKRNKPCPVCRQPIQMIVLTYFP
# Beta cell apopt: blocks beta cell apoptosis. hit rate 0.8% among 300,000. INS-1E cytokine-induced death, ATP luminescence, 48 h; percent of positive-control rescue, neutral wells zero. protection from apoptosis, % (test concentration not listed);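 active = Every replicate reaches about 75%, or at least half do and their mean reaches it too, limit read from the data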;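 note: 0% = cytokine-treated negative control wells and 100% = positive control rescue; higher means more ATP so stronger rescue from cytokine killing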
# Bfl-1 A1 inh: inhibitors of the anti-apoptotic protein A1, read as caspase activation | caspase activation, % (test concentration not listed) | AID 2462 | MEF A1-2A-BIM cells, Caspase-Glo 3/7 luminescence, 3 h; percent of clofoctol response, vehicle zero | hit rate 0.066% among 330,000;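 active = over half of replicate activation scores above 10%, or exactly half above 10 with the replicate mean above 10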
# aSyn UTR inh: MLPCN primary screen, SNCA 5' untranslated region; AID 1813; alpha-synuclein 5'UTR reporter, inhibitor activity; hit rate 0.82% among 300,000; inhibition, % (tested at 7.5 µM); in the data active = inhibition above about 60%;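 note: H4 neuroglioblastoma cells stably carrying SNCA 5'UTR luciferase fusion; 0% = DMSO wells and 100% = positive control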
# CSC inhib: cancer stem cell inhibition. inhibition, % at 7.5 µM. hit rate 1.1% among 300,000. AID 2717. cancer stem cell-like cells viability, luminescence; in the data active = inhibition above about 75%; tested in HMLE shEcad cells
# The depositor's hits bear a star; nt = not tested or not shown. Only some compounds are listed: those with a hit (about 4.1% of all), similar ones and a draw of the others.
SMILES,Mdm2 MdmX PPI,Beta cell apopt,Bfl-1 A1 inh,aSyn UTR inh,CSC inhib
COC(=O)C1=C(c2ccc(F)cc2F)C[C@@H]2CC[C@H]1N2C(=O)NCCOc1ccccc1Cl,-6.0,2.9,0.2,nt,13.3
COc1ccc([C@@H](O)[C@@H](N)c2ccccc2)cc1,1.5,-11.3,0.5,5.0,-8.7
CN(C=O)CP(=O)(O)CN(C)C=O,-3.0,2.1,0.1,-2.1,-8.8
CCCCCCOc1ccc(CN2CCN(CCO)CC2)cc1,5.8,3.9,-0.2,14.8,83.4*
CNC(=O)Oc1ccc(-c2cn3cc(C)ccc3n2)cc1,-18.1,19.7,-5.6,75.5*,10.5
Oc1c(Br)cc(Br)cc1Br,18.8,-1.3,0.3,nt,-10.3
C/C(=N\Nc1ccccc1)c1c(O)n(Cc2ccccc2)c(=O)[nH]c1=O,9.6,2.9,1.3,3.4,109.9*
O=C(COc1ccc(Br)cc1)N1CCN(Cc2c[nH]c3ccccc23)CC1,21.4,106.4*,0.4,17.6,6.9
COC(=O)C1=C(c2ccc(S(C)(=O)=O)cc2)C[C@@H]2CC[C@H]1N2C(=O)NCc1ccc(C(F)(F)F)cc1,21.7,-6.1,0.5,-5.1,9.4
CSc1ccc(CNC(C)C(O)c2ccccc2)cc1 (stereo not given),7.3,3.5,0.7,-9.7,5.6
COc1ccc(C(=O)C2CCCN(C3CSCCSC3)C2)c(C)c1 (stereo not given),1.4,-11.2,-0.5,-14.8,35.4
O=C(COc1ccc2ccccc2c1)N1CCN(Cc2c[nH]c3ccccc23)CC1,22.1,101.8*,1.0,-27.7,10.7
C=C[C@@]12CN(C)[C@H]3[C@H]1[C@@]1(C(=O)Nc4ccccc41)C1CC2[C@@H]3CO1,4.8,-4.3,0.1,nt,-0.4
CC(C)CCn1c(N)c(C(=O)NCc2cccs2)c2nc3ccccc3nc21,35.4,-13.0,0.8,11.2,76.8*
CCCCn1c(=O)c(C(=O)Nc2ccccc2)c(O)c2ccccc21,4.3,22.4,-1.1,-29.5,44.9
CCCCCCC(C)(C)c1ccc([C@@H]2C[C@H](O)CC[C@H]2CCCO)c(O)c1,19.6,6.3,0.5,nt,103.2*
Cc1ccc(-n2c(O)c(/C=N/Nc3ccccc3)c(=O)[nH]c2=O)cc1C,24.1,-7.2,1.1,-11.6,70.7
NS(=O)(=O)c1ccc(N=Cc2c(O)n(C3CCCCC3)c(=O)n(C3CCCCC3)c2=O)cc1,40.4,1.5,0.0,13.8,90.2*
CN1CCC(O)(c2cccs2)C(C(=O)c2cccs2)C1 (stereo not given),-3.0,-10.4,0.8,7.7,11.5
C/C(=N\Nc1ccccc1)c1c(O)n(C)c(=O)n(C)c1=O,3.4,-3.5,0.9,35.1,91.5*
O=C(NCc1cccnc1)Nc1ccc([N+](=O)[O-])cc1,12.2,81.1*,0.5,-2.8,-0.8
COc1cccc(-c2sc3ccccc3c2-c2ccc(OCCN3CCOCC3)cc2)c1,47.2,-9.6,3.0,nt,104.0*
CN1CCN(c2ccc(S(C)(=O)=O)cc2[N+](=O)[O-])CC1,-16.0,-2.6,0.6,-5.4,10.0
Cc1nc2cc(-c3ccccc3)nn2c(C)c1CCC(=O)N1CCC2(CC1)OCCO2,21.8,-3.5,1.1,79.3*,9.4
O=P(Oc1ccccc1)(Oc1ccccc1)N1CCN(c2ccc(F)cc2)CC1,29.7,78.1*,0.1,15.2,2.0
SMILES,Mdm2 MdmX PPI,Beta cell apopt,Bfl-1 A1 inh,aSyn UTR inh,CSC inhib
COc1cc(/C=C/[N+](=O)[O-])ccc1OC(=O)c1cccnc1,14.8,12.4,8.0*,-59.4,66.2
COc1ccc(-c2nn(CCC#N)cc2C(=O)Nc2cccc([N+](=O)[O-])c2)cc1OC,7.3,4.5,-0.2,-8.9,-10.3
N#CC(C#N)=C(C#N)c1ccc(Nc2ccccc2)cc1,13.5,nt,-0.3,-15.2,93.4*
CCOC(=O)c1c(N)n(CCCOC(=O)c2ccco2)c2nc3ccccc3nc12,43.4,64.0,-1.8,114.3*,19.9
CCOC(=O)COc1ccc2c(c1)c(C(C)=O)c(C)n2Cc1ccccc1,-0.3,-3.4,0.6,-11.7,-3.5
CCCCCCn1c(=O)c(C(=O)Nc2ncccc2C)c(O)c2ccccc21,4.6,82.3*,2.5,30.8,6.3
O=C1Nc2cc(C(=O)N3CCC4(CC3)OCCO4)ccc2NC1CSCc1cccc(F)c1 (stereo not given),19.3,-5.7,-0.3,-17.3,3.4
COc1ccc(N/N=C/c2c(O)n(-c3cccc(C)c3)c(=O)[nH]c2=O)cc1,5.6,-10.5,0.1,15.1,95.2*
CC(=NCCCn1ccnc1)c1c(O)n(-c2ccccc2)c(=O)[nH]c1=O,9.8,nt,0.4,2.6,-13.2
CCOC(=O)C(=CNc1ccc(C(O)(C(=O)OCC)C(F)(F)F)cc1C)C(=O)OCC (stereo not given),-2.2,96.7*,-0.4,8.5,11.1
